Source: PubChem (National Center for Advancing Translational Sciences (NCATS))
HCV inh – blocks hepatitis C virus. Huh7.5.1 HCVcc-Cre infection, luciferase reporter, 44 h. Potency, µM (highest dose often 41.8 µM), usual class: inhibitors. hit rate 3.4% among 340,000. AID 651820; active = well fitted inhibition curve with a large enough effect; inconclusive = small, poorly fitted or top-dose-only effect, or another doubt; inactive = no such curve, though single readings can be large or run the other way
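1,000 cells/well; 4 h culture; + compound; + HCVcc-Cre (~0.5 moi); 44 h; luciferase substrate, RT 15 min; read 15 sec.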
Marburg entry inh – inhibitors of Marburg virus binding or cell entry. Marburg virus pseudotyped entry inhibition, cell reporter. Potency, µM (titrated, usually from 37.8 µM), actives largely listed as inhibitors. hit rate 1.8% among 300,000. AID 540276; calls by dose curve; tested in HEK293 cells
LASV entry inh – blocks Lassa virus binding to or entry into cells; Lassa virus pseudotype entry inhibition, cell reporter; Potency, µM (top dose mostly 37.9 µM), usual class: inhibitors; hit rate 1.2% among 300,000; AID 540256; calls by dose curve; tested in HEK293 cells; also: nearly all actives have a fitted effect of over 50% in size
HCMV antiviral – human cytomegalovirus inhibition | HFF cells, HCMV-luciferase reporter, 72 h; active compounds read low | activity change, negative = inhibition, % at 57.5 µM | hit rate 4.5% among 410,000; in the data active = activity change below about -60%; inconclusive = no clear call, values can overlap the other calls; inactive = above about -39%
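Cell-based, HFFs, 1000 cells/well, 16 h 37C; cpds in DMSO + HCMV-luc, MOI 1 PFU/cell; 72 h 37C; OneGlo luminescence after 5 min RT; norm. to buffer vs Salinomycin 10uM.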
FMDV inh – antivirals against foot and mouth disease virus; Potency, µM (titrated, usually from 57.9 µM), actives largely listed as inhibitors; hit rate 1.2% among 410,000; FMDV antiviral cell-based qHTS; calls by dose curve; tested in HEK293T cells; also: read-out not given here; nearly all actives have a fitted effect of over 45% in size
Large screens that a line does not name were inactive. Hits are enriched below; roughly 7.9% of the tested compounds scored in any of these assays.

CCC[C@H]1[C@@H](NC(=O)Nc2ccc(C#N)cc2)CC[C@@]23CCCN2C(=O)CCC[C@@H]13	none (no result: HCV inh, Marburg entry inh, LASV entry inh, FMDV inh)
COC(=O)Nc1ccc(S(=O)(=O)N2CCCc3ccccc32)cc1	HCV inh 3.2µM, Marburg entry inh inconclusive, HCMV antiviral -62
COC(=O)c1cc(NC(=O)c2cc(-c3ccc(C(F)(F)F)cc3)oc2C(F)(F)F)ccc1N1CCOCC1	HCV inh 3.5µM, Marburg entry inh 11µM, LASV entry inh inconclusive, HCMV antiviral -94, FMDV inh inconclusive
Cc1ccc(S(=O)(=O)NCCC(=O)NNC(=O)COc2ccccc2Cl)cc1C	none (no result: Marburg entry inh, LASV entry inh)
CN(C)S(=O)(=O)c1cccc(NC(=O)c2ccc(OC(F)(F)F)cc2)c1	HCV inh inconclusive, Marburg entry inh inconclusive, LASV entry inh inconclusive, HCMV antiviral -95, FMDV inh inconclusive
O=C(c1ccc2[nH]ccc2c1)N1CCOc2ccc(CN3CCN(c4ccccn4)CC3)cc2C1	FMDV inh 25.1µM (no result: HCV inh, Marburg entry inh, LASV entry inh, HCMV antiviral)
CCc1ccc(/C(C)=N/NC(=O)c2ccc(-n3cnnn3)cc2)cc1	HCV inh inconclusive, HCMV antiviral inconclusive (no result: Marburg entry inh, LASV entry inh)
Cc1ccc(Cl)cc1N1CCN(C(=O)C2CCN(c3nnc(-n4cccc4)s3)CC2)CC1	HCV inh 13µM, HCMV antiviral inconclusive, FMDV inh inconclusive (no result: Marburg entry inh, LASV entry inh)
CCOC(=O)N1CCN(C(=O)CN(c2cccc(C)c2)S(=O)(=O)c2ccccc2)CC1	none
O=C(O)CCc1ccc(-c2cccs2)n1CC1CCCO1 (stereo unspecified)	none
Cc1ccc(C(=O)N2CCCC(N(C)Cc3ccccc3)C2)s1 (stereo unspecified)	none
O=c1c(OC2OC(CO)C(O)C(O)C2O)c(-c2ccc(O)c(O)c2)oc2cc(O)cc(O)c12 (stereo unspecified)	Marburg entry inh 15µM
COc1ccc(C(=O)c2cc([N+](=O)[O-])ccc2N2CCN(C)CC2)cc1	HCV inh inconclusive, Marburg entry inh 7.1µM
O=C(/C=C/c1cccs1)Nc1nc(-c2ccccc2)cs1	HCV inh 22.4µM, Marburg entry inh inconclusive
CCCn1c(Cc2ccccc2)n[nH]c1=S	none
COc1ccc(N/C(N)=N/c2nc(C)cc(C)n2)c(OC)c1	HCV inh inconclusive, HCMV antiviral -67, FMDV inh inconclusive
COC(=O)C1(C(=O)OC)CC(CO)C(=O)[C@@H]1c1ccccc1 (stereo partly specified)	none (no result: HCV inh, LASV entry inh, HCMV antiviral, FMDV inh)
CCOC(=O)c1c(NC(NC(C)=O)C(Cl)(Cl)Cl)sc2c1CCCC2 (stereo unspecified)	HCV inh 10µM, Marburg entry inh inconclusive, LASV entry inh inconclusive, HCMV antiviral inconclusive, FMDV inh inconclusive
COc1ccc(-n2nc(C(=O)N3CCN(c4cccc(C)c4C)CC3)c3c4ccccc4n(C)c3c2=O)cc1	none (no result: HCV inh)
C/C(=N/O)C(=O)NCCCn1ccnc1	none (no result: HCV inh, LASV entry inh, HCMV antiviral, FMDV inh)
CN1CCN(c2ccc(NC(=O)c3cccc(OCc4ccccc4)c3)cc2)CC1	HCV inh 25µM, Marburg entry inh 22µM
COc1ccc(-c2cc(C(F)(F)F)n3nc(C(=O)N4CCCCC4)cc3n2)cc1OC	HCV inh inconclusive, Marburg entry inh inconclusive, LASV entry inh inconclusive
COc1cccc(-c2nn(C)c3sc(C(=O)NCCc4cccc(C)c4)cc23)c1	Marburg entry inh inconclusive, LASV entry inh inconclusive, HCMV antiviral -69 (no result: HCV inh)
CC(=O)c1cccc(Nc2nc(-c3sc(C)nc3C)cs2)c1	HCV inh 8.9µM, Marburg entry inh inconclusive, LASV entry inh inconclusive, FMDV inh inconclusive
N#Cc1ccc(NC(=O)Nc2ccc(Oc3ccc(NC(=O)Nc4ccc(C#N)cc4)cc3)cc2)cc1	HCV inh inconclusive, Marburg entry inh inconclusive, LASV entry inh inconclusive, HCMV antiviral -82
CC(=O)Nc1cccc(-c2cccc3nccn23)c1	none (no result: HCV inh, Marburg entry inh, LASV entry inh)
COc1cc(Cl)c(C)cc1NC(=O)C1CCN(c2nc3ccccc3n3cccc23)CC1	none (no result: HCV inh, Marburg entry inh)
COc1cc(NC(=O)C2CSC3(C)CCC(=O)N23)c(OC)cc1Cl (stereo unspecified)	HCV inh 10µM
Cc1cnc(NC(=O)CSc2ccc(Cl)cc2)s1	none
CCOc1ccc(-n2ccnc(SCC(=O)Nc3ccc(OC)cc3OC)c2=O)cc1	HCV inh 8.91µM, Marburg entry inh inconclusive
O=C1NCCOC(=O)[C@H](Cc2ccc(F)cc2)CC/C=C/C[C@@H]1CC(=O)N(CCO)Cc1ccccc1	none (no result: Marburg entry inh, LASV entry inh)
C[C@@H]1COC(=O)[C@H](Cc2ccc(F)cc2)CC/C=C/C[C@@H](CC(=O)N[C@@H](CO)Cc2ccccc2)C(=O)N1	none (no result: Marburg entry inh, LASV entry inh)
COC(=O)c1cccc(Nc2c3c(nc4ccccc24)CCC3)c1	HCV inh 3.16µM, Marburg entry inh inconclusive, LASV entry inh inconclusive, FMDV inh inconclusive
COc1ccc(C(=O)NC(=S)Nc2cc3oc4ccccc4c3cc2OC)cc1	Marburg entry inh inconclusive
COCCNC(=O)c1cc2cc3ccc(OC)cc3nc2o1	none (no result: Marburg entry inh, LASV entry inh)
CCOC(=O)[C@]12Cc3ccccc3[C@H]1N(C)C(=O)c1cc(OC)ccc12	HCMV antiviral -97, FMDV inh inconclusive (no result: HCV inh, Marburg entry inh, LASV entry inh)
COc1ccccc1CNC(=O)C1Cc2cc(S(=O)(=O)N3CCCCC3)ccc2N1C(C)=O (stereo unspecified)	HCV inh inconclusive
Cc1ccc(NC(=O)CN(C)C(=O)c2cccc(S(=O)(=O)N3CCc4ccccc43)c2)cc1	HCV inh inconclusive (no result: Marburg entry inh, LASV entry inh)
Cc1ccc(C(=O)NNC(=O)c2ccccc2OCc2c(C)noc2C)cc1	Marburg entry inh 3.5µM
CCOC(=O)c1oc2ccc(S(=O)(=O)n3nc(-c4ccc(OC)cc4)cc3N)cc2c1C	HCMV antiviral -67, FMDV inh inconclusive
CCOC(=O)c1c(CSC(=N)N)n(-c2ccc(Br)cc2)c2cc(Br)c(OC(C)=O)cc12	HCV inh inconclusive, Marburg entry inh 13µM, LASV entry inh inconclusive
Oc1ccc(/C=N/Nc2cc(N3CCOCC3)nc(N3CCOCC3)n2)cc1	HCV inh inconclusive, Marburg entry inh 6.5µM (no result: FMDV inh)
COc1ccc2nc(SCC(=O)N3CCCCCC3)c(C#N)cc2c1	HCV inh 6.3µM
COc1cccc(CNC(=O)c2ccc(-n3c(C)cc4c3CCC(C)C4)cc2)c1 (stereo unspecified)	LASV entry inh inconclusive, HCMV antiviral -82.5 (no result: HCV inh, Marburg entry inh)
O=C(Nc1ccccc1)C1=C(c2ccccc2)S(=O)(=O)CCS1(=O)=O	HCV inh inconclusive, Marburg entry inh 2.82µM, LASV entry inh inconclusive, HCMV antiviral -92.7, FMDV inh 14.1µM
CCOC(=O)c1c(-c2ccccc2)csc1NC(=O)c1nc(SCC)ncc1Cl	Marburg entry inh inconclusive (no result: HCV inh)
CSCCC(NC(=O)c1ccccc1)C(=O)N1CC=C(c2ccccc2)CC1 (stereo unspecified)	HCV inh inconclusive, Marburg entry inh inconclusive, LASV entry inh 11µM
CCOc1ccc(NC(=O)c2nn(C)c3c2CS(=O)(=O)c2ccccc2-3)cc1	none (no result: HCV inh, Marburg entry inh)
